# Reference: PubChem BioAssay (NCI)
# Compounds without any hit were thinned out: in the full panel of roughly 83,000, 20% have a hit.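 Cell lines were cultured in 96-well plates, exposed to a single compound concentration, and assessed for percent growth 48 hours later.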 Unmarked numbers belong to inactive results. Activity calls are given as the source filed them. The calls were made as follows: active = growth percent below 10; inactive = the rest.
# How the values were obtained:
# Assay in all cases: NCI-60 one-dose screen, 48 h (100 = growth as untreated, 0 = no growth, -100 = all killed)
# Conditions in all cases: 10 µM unless noted
# SK-MEL-2 melanoma = system: SK-MEL-2 melanoma
# EKVX NSCLC = system: EKVX NSCLC
# SN12C renal = system: SN12C renal
# UO-31 renal = system: UO-31 renal
# TK-10 renal = system: TK-10 renal
# ACHN renal = system: ACHN renal
# CAKI-1 renal = system: CAKI-1 renal
# A498 renal = system: A498 renal
# CCRF-CEM leukemia = system: CCRF-CEM leukemia
# MOLT-4 leukemia = system: MOLT-4 leukemia
# SR leukemia = system: SR leukemia
# RPMI-8226 leukemia = system: RPMI-8226 leukemia
# OVCAR-8 ovarian = system: OVCAR-8 ovarian
# OVCAR-5 ovarian = system: OVCAR-5 ovarian
# OVCAR-4 ovarian = system: OVCAR-4 ovarian
# SK-OV-3 ovarian = system: SK-OV-3 ovarian
# IGROV1 ovarian = system: IGROV1 ovarian
# OVCAR-3 ovarian = system: OVCAR-3 ovarian
# HS 578T breast = system: HS 578T breast
# NCI/ADR-RES ovarian = system: NCI/ADR-RES ovarian
SMILES,growth (SK-MEL-2 melanoma),growth (EKVX NSCLC),growth (SN12C renal),growth (UO-31 renal),growth (TK-10 renal),growth (ACHN renal),growth (CAKI-1 renal),growth (A498 renal),growth (CCRF-CEM leukemia),growth (MOLT-4 leukemia),growth (SR leukemia),growth (RPMI-8226 leukemia),growth (OVCAR-8 ovarian),growth (OVCAR-5 ovarian),growth (OVCAR-4 ovarian),growth (SK-OV-3 ovarian),growth (IGROV1 ovarian),growth (OVCAR-3 ovarian),growth (HS 578T breast),growth (NCI/ADR-RES ovarian)
c1cnc2nc3c(cc2c1)oc1ccccc13,101%,102%,94.8%,68.3%,107%,93.3%,80%,69.3%,90.9%,92.8%,80.7%,94.1%,100%,105%,103%,121%,97.2%,115%,102%,100%
CCCCCCCCCCCCCCCCCCOc1ccccc1N,86.3%,85.3%,27.8%,-37% (active),103%,97.8%,67.8%,61.8%,11%,22.9%,75.4%,12.1%,70.9%,101%,55%,74.7%,75.1%,44.9%,84.2%,86.9%
CC1CCN(C(=O)OCc2nc3nc(Cl)nc(N4CCOCC4)c3[nH]2)CC1,-92% (active),40.4%,-61.4% (active),-100% (active),-91.8% (active),-100% (active),-73.8% (active),42.2%,-7.16% (active),0.0264% (active),-28.6% (active),-29.7% (active),-29% (active),-38.2% (active),-54.1% (active),62.8%,-68% (active),-92.8% (active),-13.5% (active),-18.6% (active)
CC(=O)NCCCS(=O)(=O)O,101%,98.6%,88.3%,83.9%,102%,98.2%,88.5%,93.4%,106%,104%,101%,113%,104%,100%,107%,103%,108%,108%,83.4%,101%
O=C(N/N=C/c1ccc(F)cc1)c1ccccc1Nc1cccc(C(F)(F)F)c1,114%,102%,102%,94.1%,130%,102%,112%,70.8%,6.32% (active),7.44% (active),24%,93.1%,89.5%,104%,84.4%,94.6%,103%,81.3%,112%,107%
COc1ccc(C(O)c2cc3c(N)c(C(=O)Nc4ccc(Br)cc4)sc3nc2C)cc1 (stereo unspecified),33.7%,32%,36%,43%,39.5%,37.8%,32.5%,-1.93% (active),6.36% (active),17.5%,-8% (active),-4.62% (active),30.6%,59%,42.9%,27.7%,43.6%,-34.9% (active),3.84% (active),18.5%
c1ccc(N2N=C(c3cccc(Nc4ccncc4)c3)CC2c2ccc3c(c2)OCO3)cc1 (stereo unspecified),39%,45.8%,40.8%,30.6%,63.1%,28.7%,25.7%,46.1%,1.64% (active),7.98% (active),4.46% (active),2.64% (active),21.7%,43.7%,33.6%,22.1%,16%,7.28% (active),23.8%,-1.79% (active)
CNC(=O)c1c(NC(=O)c2ccc(C(C)C)cc2)sc2c(CN(C)C)c(O)ccc12,90.2%,90.2%,99.4%,64.5%,86.8%,66.6%,85.1%,58.9%,56.7%,72.4%,-9.94% (active),22.5%,112%,106%,98.6%,99.7%,90.5%,99.3%,89.6%,91.3%
COc1ccc(C(=O)c2cc3c(N)c(C(=O)Nc4cccc(Cl)c4C)sc3nc2C)cc1,36.9%,39.6%,20.3%,21.7%,50.9%,24.1%,15.6%,-12.4% (active),5.42% (active),8.51% (active),-27.1% (active),1.21% (active),5.92% (active),40.9%,39.2%,25.9%,24.8%,-5.77% (active),15%,8.86% (active)
O=C1NC(=S)NC(=O)C1=Cc1cn(Cc2ccccn2)c2ccccc12,89.7%,84.7%,66.6%,59.2%,72.7%,82.2%,7.91% (active),-86.4% (active),31.3%,66%,13.1%,91.2%,51.7%,-4.45% (active),80.8%,85.5%,11.3%,33.5%,81.9%,85.1%
O=S(=O)(NCCCNc1nccc(-c2c(-c3ccccc3)nc3occn23)n1)c1ccc(Cl)cc1,88.3%,89.1%,68.2%,44.4%,102%,58.3%,62%,83.1%,75.5%,68.1%,60.9%,71.2%,74.4%,127%,,83%,75.7%,104%,96.7%,87.8%
NC(=O)c1cccc(-c2cc(C(N)=O)ccc2Cl)c1,34.5%,35.7%,50%,45.7%,51.2%,36.3%,31.8%,-5.64% (active),7.74% (active),26.9%,2.33% (active),14.3%,28.9%,51.3%,58.6%,,49.3%,-0.229% (active),5.29% (active),19%
CC(=O)O[C@H]1CC[C@@]2(C)[C@@H](CC[C@@H]3[C@@H]2CC[C@@]2(C)[C@H]3CC[C@]2(O)C(C)=O)C1,117%,87.1%,96.4%,92.7%,99.2%,88.6%,99.3%,90%,98.9%,97.6%,91.8%,88.1%,109%,97.7%,,103%,99.7%,108%,97.2%,96%
COc1ccc(NC(=O)c2sc3nc(C)c(C(=O)CCc4cccc(OC)c4)cc3c2N)cc1,53.2%,82.8%,73%,51%,85.4%,95.2%,71%,19.2%,65.4%,48.1%,20.4%,45.7%,90.9%,68.9%,76.5%,,75.8%,26.1%,82%,61.3%
